# Bioassay records: PubChem, The Scripps Research Institute Molecular Screening Center
# In the library only some 2.5% were active in any assay of this set; here they are far more common.
# ASK1 primary: inhibitors of human ASK1 kinase; AlphaScreen MKK6 phosphorylation by ASK1, luminescence; hit rate 0.99% among 22,000; inhibition, % at 7.44 µM; in the data active = inhibition above about 35%;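 also: 0% = median of compound wells and 100% = no enzyme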
# ULK1 inh: blocks human autophagy kinase ULK1; AlphaScreen Atg13 phosphorylation by ULK1, luminescence; inhibition, % at 5.96 µM; AID 1259251; hit rate 1.9% among 30,000; in the data active = inhibition above about 43%;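 also: 0% = median of compound wells and 100% = no enzyme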
# Target sequence (O75385 whole entry, looked up): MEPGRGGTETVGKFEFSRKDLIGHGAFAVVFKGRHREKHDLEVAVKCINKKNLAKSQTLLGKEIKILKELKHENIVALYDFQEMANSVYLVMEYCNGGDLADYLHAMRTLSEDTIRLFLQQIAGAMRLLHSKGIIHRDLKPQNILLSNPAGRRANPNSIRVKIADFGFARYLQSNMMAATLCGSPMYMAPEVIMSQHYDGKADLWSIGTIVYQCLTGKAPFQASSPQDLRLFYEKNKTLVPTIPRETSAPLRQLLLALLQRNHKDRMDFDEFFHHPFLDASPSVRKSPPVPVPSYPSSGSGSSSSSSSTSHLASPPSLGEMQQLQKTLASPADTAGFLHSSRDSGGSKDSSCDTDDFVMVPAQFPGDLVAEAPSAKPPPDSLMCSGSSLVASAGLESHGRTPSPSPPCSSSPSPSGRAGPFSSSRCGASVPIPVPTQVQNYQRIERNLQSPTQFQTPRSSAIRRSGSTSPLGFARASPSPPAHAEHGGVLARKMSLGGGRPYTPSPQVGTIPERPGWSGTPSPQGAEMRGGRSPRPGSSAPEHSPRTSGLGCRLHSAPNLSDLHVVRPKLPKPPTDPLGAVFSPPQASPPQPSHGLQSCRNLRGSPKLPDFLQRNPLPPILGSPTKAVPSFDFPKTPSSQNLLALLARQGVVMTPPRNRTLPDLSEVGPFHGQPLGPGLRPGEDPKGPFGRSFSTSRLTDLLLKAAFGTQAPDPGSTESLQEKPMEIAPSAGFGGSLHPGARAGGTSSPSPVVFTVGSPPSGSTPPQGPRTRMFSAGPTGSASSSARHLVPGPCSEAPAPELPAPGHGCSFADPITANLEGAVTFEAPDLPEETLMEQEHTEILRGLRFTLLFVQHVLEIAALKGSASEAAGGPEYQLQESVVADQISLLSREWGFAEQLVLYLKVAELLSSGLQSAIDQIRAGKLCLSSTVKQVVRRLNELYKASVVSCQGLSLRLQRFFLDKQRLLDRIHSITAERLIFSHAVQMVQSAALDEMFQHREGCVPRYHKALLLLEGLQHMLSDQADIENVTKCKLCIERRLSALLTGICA
# TruHits interf: counter-screen for ASK1 inhibitors: AlphaScreen optical interference | shares compounds with ASK1 primary | AlphaScreen TruHits beads, signal interference counterscreen | IC50, µM | hit rate 20% among 220;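 active = IC50 of 10 µM or lower in the counterscreen; inactive = IC50 above 10 µM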;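 also: loss of AlphaScreen light from TruHits beads alone with no ASK1 enzyme present; potency of signal reduction so a low IC50 flags an assay artifact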
# The depositor's hits bear a star; i = inactive; · = no result given; ! = repeats disagree.
SMILES,ASK1 primary,ULK1 inh,others
Fc1cc(-c2cnoc2)cc(-c2ccnc(Nc3ccc(-n4cnc(N5CCOCC5)n4)cc3)n2)c1,2.1,2.7,
CCc1cc2c(=O)c(-c3nc4ccccc4[nH]3)coc2c(CN(C)C)c1O,·,18.6,
c1ccc(Nc2ccnc(N3CCc4ccccc4C3)n2)cc1,0.8,-13.8,
COc1ccc(-c2ncc(C)c(Nc3ccccc3)n2)cn1,10.8,-23.8,
c1ccc(Nc2ccnc(N3CCN(Cc4ccc5c(c4)OCO5)CC3)n2)cc1,8.6,-16.6,
COc1cc2nc(-c3cccc(N)c3)nc(NCCOc3ccccc3)c2cc1OC,-3.1,-18.6,
c1ccc(-n2cnc3c(NC4CC4)nc(-c4ccc(N5CCOCC5)nc4)nc32)cc1,15.1,-8.0,
c1ccc(CCn2ncc(-c3ccnc(Nc4ccc(N5CCOCC5)cc4)c3)c2Nc2ccccc2)cc1,40.8*,17.7,TruHits interf=>19.2
Cc1n[nH]c(C)c1-c1cc(F)cc(-c2ccnc(Nc3ccc(-n4cnc(N5CCOCC5)n4)cc3)n2)c1,48.5*,13.0,TruHits interf=>19.2
CC(C)n1cnc2c(Nc3ccc4c(c3)OCO4)nc(Nc3cccc(N(C)C)c3)nc21,37.0*,15.6,TruHits interf=>19.9
CN(C)c1cccc(Nc2nccc(Nc3ccc4c(c3)OCO4)n2)c1,36.3*,-1.8,TruHits interf=i
CC(=O)Nc1ccc(Nc2ccnc(-c3ccc(N4CCOCC4)nc3)n2)cc1,2.2,38.1,
CN1CCN(c2ncn(-c3ccc(Nc4nccc(-c5cc(C#N)cc(N6CCC(O)CC6)c5)n4)cc3)n2)CC1,41.0*,-50.8,TruHits interf=>19.2
COc1cc(Nc2nc(NC3CCN(Cc4ccccc4)CC3)c3[nH]cnc3n2)cc(OC)c1OC,18.3,6.0,
CNC(=O)c1cncnc1Nc1cc(NC(=O)Cc2ccc(OC)cc2)ncc1C(F)(F)F,26.1,14.7,
COc1cc2nc(Nc3nccc4ccccc34)nc(Nc3ccc(NC(C)=O)cc3)c2cc1OC,69.1*,-2.0,TruHits interf=>19.4
O=C(NC1CCN(Cc2ccccc2)CC1)c1cccc(-c2csc3ccccc23)n1,8.8,-5.3,
Cc1nc(Nc2ccccc2)cc(-c2cncc(-c3ccc(F)cc3)c2)n1,·,-1.5,
CC(C)N(CCNc1nc(Nc2cnccn2)nc2c1ncn2Cc1ccc(C(F)(F)F)cc1)C(C)C,-13.1,-0.2,
CCCNc1nc(Nc2nccc3ccccc23)nc2c1ncn2C1CCCCC1,8.9,6.2,
c1cn(-c2ccc(Nc3nc4ncnc(Nc5ccc6c(c5)OCO6)c4[nH]3)cc2)cn1,39.2*,11.0,TruHits interf=>21.9
CC(=O)Nc1ccc(NC(=O)c2cccc(-c3c(C)noc3C)n2)cc1,0.4,9.0,
FC(F)(F)c1cc(-c2ccnc(Nc3ccc(N4CCOCC4)cc3)n2)cc(N2CCOCC2)c1,45.3*,16.2,TruHits interf=>19.2
c1ccc(OCCNc2nc(Nc3ccncn3)nc3c2ncn3-c2ccsc2)cc1,-18.7,-2.2,
CN(C)c1cccc(Nc2nccc(NCc3cccc(C(F)(F)F)c3)n2)c1,42.6*,-1.2,TruHits interf=>16.5
SMILES,ASK1 primary,ULK1 inh,others
CCCNC(=O)Cc1cn(-c2ccc(NCCCN3CCCC3=O)nn2)c2ccccc12,-15.4,-3.9,
Cc1cnc(Nc2ccncn2)nc1NCCCN1CCCC1=O,-0.7,3.2,
NC(=O)c1ccc(-c2cccc(C(=O)NC3CC3)c2)cc1,-20.0,-16.4,
Cc1ccc(-c2ncn(-c3ccc(Nc4cc(Nc5ccccc5C(N)=O)c(C)cn4)cc3)n2)cn1,-25.6,-5.9,
CN(C)c1cccc(Nc2nc(Nc3ccc4c(c3)OCO4)c3ncn(Cc4ccc(C(F)(F)F)cc4)c3n2)c1,49.8*,32.0,TruHits interf=>18.1
CNC[C@H](O)c1ccc(O)c(O)c1,·,-0.3,
Oc1ccc(CCNc2ncnc3nc(N4CCN(Cc5ccc6c(c5)OCO6)CC4)[nH]c23)cc1,41.2*,13.4,TruHits interf=i
CC(C)(C)OC(=O)N1CCC[C@@H]1C(=O)N1CCC(c2nc(-c3ccncc3)no2)CC1,-5.8,-2.0,
CC(C)n1cnc2c(Nc3ccccc3)nc(NCc3cccnc3)nc21,3.1,54.1*,
CN(C)CCNC(=O)c1ccccc1Nc1ccnc(Nc2ccc(N3CCOCC3)cc2)c1,-12.0,0.8,
CCN(CC)c1nc(Nc2ccc(N3CCOCC3)cc2)nc(Nc2ccc(-n3ccnc3)cc2)n1,40.8*,-24.2,TruHits interf=6.03*
COc1cc2nc(Nc3nc4ccccc4n3C)nc(NCc3cccc(C(F)(F)F)c3)c2cc1OC,-32.2,-87.1,
COc1ccc(-c2ncn(-c3ccc(Nc4nccc(-c5cc(C#N)cc(N6CCNCC6)c5)n4)cc3)n2)cn1,44.6*,-387.0,TruHits interf=>19.2
Cc1nc(-c2cncc(-c3ccccc3)c2)cc(N2CCC3(CC2)OCCO3)n1,·,-7.7,
FC(F)(F)c1ccc(Cn2cnc3c(NCc4ccccc4)nc(-c4ccc(N5CCOCC5)nc4)nc32)cc1,45.2*,2.0,TruHits interf=>19.9
COc1cccc2c1OCC(c1nc3ccc(-c4ccnc(N)n4)cc3[nH]1)C2 (centres undefined),-3.2,-2.2,
